The supplement of paper PMC11417369
± gives the standard deviation of the averaged measurements. Over roughly 25,000 sequences, “ln(normalized median fluorescence intensity)” has its median near 7.9; the highest 2% begin near 11. Many of the other results were omitted from the sample, so the highest values are more common in it than they were.

The sequences below were run on PfAP2-I AP2 domain 3 (GST-tagged) (assay: gcPBM binding intensity (ln(normalized median fluorescence intensity)); higher = stronger DNA binding).
Method in brief: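 Plasmodium falciparum DNA-binding domains carrying a GST tag were expressed in E. coli and applied for 1 h, at about 25 μg on average, to an Agilent 4 × 180k array. The array held primer-extended double-stranded 36-bp intergenic genomic probes together with negative controls, and binding took place in 1× PBS with 1% milk, 0.2 mg/ml BSA, 0.5% salmon testes DNA and 0.03% Triton X-100. An Alexa488 anti-GST antibody detected bound protein, and the array was scanned at 488 nm. Binding intensity is taken as the highest Masliner-normalised natural-log median intensity across replicate spots of either probe orientation.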

| Sequence | gcPBM binding intensity (ln) |
| --- | --- |
| ATAACTTTTTAAAAGACACACATAAGAAAAACAAAA [CACACA_site723] | 8.08 ± 0.64 |
| TATTAACAAATTTATGTGCACTGAGGACAAATATAT | 10.96 ± 0.085 |
| AAATATAATAATACATTGCACATATATTATATATAT [TGCATGCA_negctrl_site611] | 8.53 ± 0.64 |
| ATGTATGCAAAAATGGTGCATATTAAATGTATAACA [GTGCAC_site9722] | 10.8 ± 0.49 |
| ATGGATTATACGTGCACACATATATACCAATAAATA [CACACA_site4524] | 11.2 ± 0.22 |
| TTTTCTTGATTTTGTAGTACATTTTTACGATATTTT [XGTACX_site63] | 7.94 ± 0.55 |
| ATATGCACTTTTTGCACACGTATGAATAACAAAATA [CACACA_site1810] | 10 ± 0.25 |
| AATTTTTTTTTCTTTTGTACGTAAATATGTGTAGGC [XGTACX_site215] | 8.33 ± 0.26 |
| AATATAATTATATGTGGTACAGAAATAATATAAAAT [XGTACX_site2366] | 8.22 ± 0.52 |
| TATAATAATAATTATACATGCATGAATATTTATATG [TGCATGCA_site811] | 7.67 ± 0.21 |
| TATACTGTCAATTCTACACACCATAGGGGGAGCATA [CACACA_site1875] | 9.22 |
| ACTTTTTATTTTTTACTATATATATATATATATATG [TGCATGCA_negctrl_site463] | 8.31 ± 0.44 |
| ATAAAGAATATAAATACACACTTAAATATATATTAT [CACACA_site6071] | 7.64 ± 0.44 |
| TATATAGATATGATAGTGCATTTTTAGAAAACATAA [GTGCAC_site9962] | 9.44 ± 0.14 |
| TTTGAAATAAATAATGCACACTCTACATATATACGT [CACACA_site2244] | 11.1 ± 0.61 |
| TATGAAGTGCACAATACACACTAATTCTATATAAAT [CACACA_site7269] | 11 ± 0.71 |
| TAAATATATATATAAGTGCATTATATATATATATAA | 11.2 ± 0.57 |
| AGAAAGGATATAAGCGTAGCTATATCATAAAAAATG [GTGCAC_negctrl_site332] | 7.58 ± 0.74 |
| AACATTTCCTTTCTGTGTACATATAAACCCATCTAT [XGTACX_site2071] | 8.13 ± 0.64 |
| AATTTATAAGAATAAAGTACTAAAGATACAACTTTA [XGTACX_site7153] | 7.53 ± 0.4 |
| ATTATAAAAGAATTTTTTTTTATTTCATTAAAATAT [CACACA_negctrl_site1137] | 7.09 ± 0.47 |
| TTTTTTTTTTTTTTCTGTACTTAAAAAGGGGGAGAA [XGTACX_site3799] | 8.79 ± 0.7 |
| TGATTCTAACTTATGGTGCAACATTATGGACACCGT | 10.3 ± 0.35 |

| Sequence | gcPBM binding intensity (ln) |
| --- | --- |
| TTTTGTTTTTGTAGAGTGCATAAAGAAGATATGTAT | 11.1 ± 0.86 |
| TTAGTTTATTGGTACTGTACTTTTTTTTTCTCCATT [XGTACX_site8618] | 8.02 ± 0.33 |
| ACTACATAATACTATTCACACATTTTTTTTTTTTTT [CACACA_site5794] | 7.83 ± 0.58 |
| TGTACACCCAGAAATGCACACACATATATATATATA [CACACA_site8716] | 9.54 ± 0.18 |
| TAAATGCACATATACACACACCCAATTTTAAGTTTT [CACACA_site7428] | 9.31 ± 0.3 |
| ACTAACATATATTCAACACACATATACCTTCAACCC [CACACA_site3011] | 7.94 ± 0.72 |
| AATAAAATAAATATATGTACATATATATAACCATTA [XGTACX_site5549] | 7.59 ± 0.38 |
| ACCCATTTGATAATAATGCACACCACATATATTTAT [CACACA_site3061] | 11 ± 0.63 |
| AAATACTTAACATTGGTGCATATTTGTAAAATTATT [GTGCAC_site9515] | 10.3 ± 0.55 |
| ACATTAAAAAATTGTTTGCACTATATAAAATATTAA [GTGCAC_site9728] | 9.86 ± 0.28 |
| ATTTATATATATGTATGTACGTATGTGTGTATATGT [XGTACX_site7587] | 8.55 ± 0.27 |
| TTTTTAATTCAAAAAATAATATATTATATTTCAAAT [CACACA_negctrl_site737] | 7.38 ± 0.48 |
| TTTTTACTATAAGGGGAAAAAAAAAAAAATAATATA [XGTACX_negctrl_site279] | 7.78 ± 0.28 |
| TACTTTTCTTAAAGATGTACGTTTTAAAAATAAAAT [XGTACX_site14] | 7.81 ± 0.2 |
| TATACGGACTCTAAGTGTACTTAAAATAATTCAAAC [XGTACX_site3606] | 7.75 ± 0.53 |
| GCCATTAATTTATACACACACATTATAACTTTTTAT [CACACA_site6492] | 8.29 ± 0.49 |
| TATAGTTTTGAAAACAAACACACAAAAAAAAAAAAA [CACACA_site1691] | 8.07 ± 0.7 |
| ATATCATTTTCCTGCACACATAAATTTATATAATAT [CACACA_site1048] | 9.45 ± 0.38 |
| AAAAAAAAAAAAAATTGTACATTAAATTAAAAGAAA [XGTACX_site8708] | 7.88 ± 0.28 |
| AAATTCCACGGACACACACACATATAAATAAATAAA [CACACA_site4811] | 8.23 ± 0.37 |
| TATATTATATATATGTGTACATATAAATGTAACAAA [XGTACX_site5025] | 7.67 ± 0.34 |
| AAAAATAAATATATATGTACACATATGTATACAATA [XGTACX_site4692] | 7.65 ± 0.38 |
| TGTGTATATCGATAAAGTACATTTGAAAAGTGACTT [XGTACX_site6957] | 7.62 ± 0.51 |
